Compound activity from PubChem BioAssay.
The list is not random: actives were taken first. Their share in the collection is about 19%.
SARS PLP yeast = qHTS of Yeast-based Assay for SARS-CoV PLP. Potency, µM (titrated, usually from 32.9 µM), without a hit: at the highest dose activity, positive = growth rescue, actives largely listed as activators. AID 485353, 2010. 330,000 compounds, 0.19% hits. S. cerevisiae expressing SARS-CoV PLpro, growth rescue; calls by dose curve; further: potency means the concentration at half of the fitted maximal effect; 0% is about no effect; nearly all actives have a fitted effect of over 55% in size
AMA1-RON2 inh = qHTS for Inhibitors of AMA1-RON; Towards Development of Antimalarial Drug Lead: Primary Screen | Plasmodium falciparum AMA1 (3D7) - RON2 peptide interaction | AlphaScreen AMA1-biotinylated RON2 peptide binding | Potency, µM (doses to about 58.2 µM), inactives show top-dose activity change, negative = inhibition, usual class: inhibitors | 360,000 compounds, 0.2% hits | AID 720542, 2013;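 further: potency means the concentration at half of the fitted maximal effect; 0% = vehicle wells and -100% = peptide control; nearly all actives have a fitted effect of over 45% in size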
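AMA1 (3D7) with his tag at 25 nM final met compounds first, then biotinylated RON2 peptide at 25 nM; detection used donor plus acceptor beads, 10 µg/mL apiece, read by AlphaScreen after 30 min at room temperature.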
CHX counter = Cycloheximide Counterscreen for Small Molecule Inhibitors of Shiga Toxin; cell reporter, cycloheximide protein synthesis inhibition counterscreen; max response, %; 300,000 compounds, 12% hits; AID 2314, 2010; in the data active means max response mostly above about 13%, no sharp cut-off; inactive means mostly below about 14%; further: read at 38.3 µM for the half of the compounds with a filed dose; 0% is about no effect
Pf growth 48h = Primary qHTS for delayed death inhibitors of the malarial parasite plastid, 48 hour incubation | Potency, µM (doses to about 28.7 µM), inactives show at the top dose activity change, negative = inhibition, most hits filed as inhibitors | P. falciparum luciferase growth in erythrocytes, 48 h | 310,000 compounds, 5.9% hits; further: potency means the concentration at half of the fitted maximal effect; on the % scale 0 is the no-effect control and ±100 the full control effect
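Firefly luciferase activity from engineered P. falciparum reports growth; inhibitors lower the luminescent signal. Cultures contained 2% hematocrit erythrocytes at 0.1% final parasitemia.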
Shiga inhibitor = A qHTS for Small Molecule Inhibitors of Shiga Toxin; 290,000 compounds, 9.2% hits; Vero cells, Shiga toxin protein synthesis inhibition reporter; inhibition, % at 38.7 µM; AID 2315, 2010; in the data active means inhibition mostly above about 28%, no sharp cut-off; inactive means mostly below about 43%; further: 0% is about no effect
Pf growth 96h = Primary qHTS for delayed death inhibitors of the malarial parasite plastid, 96 hour incubation. 320,000 compounds, 6.9% hits. Potency, µM (highest dose often 28.7 µM), for inactives: at the highest dose activity change, negative = inhibition, actives largely listed as inhibitors. AID 504834, 2011. P. falciparum luciferase reporter growth, 96 h; further: potency means the concentration at half of the fitted maximal effect; on the % scale 0 is the no-effect control and ±100 the full control effect
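Erythrocytes infected with luciferase-expressing P. falciparum were dispensed at 2% hematocrit and 0.05% parasitemia (final), then incubated with compounds 96 hours at 37 C in 5% CO2. Luminescence after detection reagent addition reported growth.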
Numbers without * were called inactive; ? = inconclusive; / = no result shown; [ ] = dose if it differs, or a comment. Unless noted, the call rests on the fitted dose curve; in most records, active means well fitted curve in the direction sought with a large enough effect; inconclusive means small, poorly fitted or top-dose-only effect, or another doubt; inactive means no such curve, though single readings can be large; an effect the other way counts as inactive or inconclusive.

SMILES	SARS PLP yeast	AMA1-RON2 inh	CHX counter	Pf growth 48h	Shiga inhibitor	Pf growth 96h
Cc1cc(NC(=O)Nc2ccc(F)c(Cl)c2)no1	-9.0%	4.8%	28.4*	?	28.8*	/
Cc1ccc(NC(=O)C(=O)C2C(=O)Nc3ccccc32)cc1 (stereo not given)	0.3%	98.9%	10.9*	103.5%	22.3	52.2%
Cc1nnc(C)n1/N=C/c1cccc([N+](=O)[O-])c1	-0.6%	-14.4%	-3.3	-4.4%	-14.6	-4.8%
Cc1cc(C)c(C(=O)COC(=O)c2cc([N+](=O)[O-])ccc2NCCO)cc1C	18.7%	3.6%	0.8	-11.7%	-7.5	?
CCSc1nc(N2CCOCC2)c2c(c1C#N)CC(C)(C)N(C)C2	-1.3%	0.6%	-8.2	/	-6.1	5.22µM*
Cn1c(CN2CCN(C(=O)c3ccccc3Cl)CC2)nc2cc([N+](=O)[O-])ccc21	11.4%	-11.4%	-4.2	4.1%	-5.8	-10.9%
Cn1c(=O)n(CC(=O)Nc2ccc(F)cc2)c2ccccc21	3.7%	-1.9%	-1.2	35.1%	-10.0	19.1%
CCCn1c(CN2CCN(C(=O)c3ccco3)CC2)nc2cc(S(=O)(=O)N(C)C)ccc21	2.1%	23.1%	/	10.4µM*	/	9.28µM*
COc1ccccc1N1CCN(/N=C\c2ccc(C)o2)CC1	-8.7%	-4.2%	45.4	231.3%	99.6*	?
CN(C)S(=O)(=O)c1cccc(NC(=S)NNC(=O)c2cc3ccccc3cc2O)c1	4.47µM*	73.3%	/	?	/	?
O=C(/C=C/c1cccs1)Nc1cccc(NC(=O)/C=C/c2cccs2)n1	-46.1%	-9.6%	40.2*	49.3%	90.0*	-16.7%
Cc1ccc2nc(/C(C#N)=N/O)[nH]c2c1	7.9%	49.0%	3.8	?	16.0	13.1µM*
CN(Cc1ccc(F)cc1)C(=O)CCc1nnc(-c2ccccc2)o1	-0.3%	0.0%	46.8*	13.2%	107.6*	8.28µM*
COC(=O)c1ccccc1NC(=O)CN1C(=O)C2CCCN2c2ncc(Cl)cc21 (stereo not given)	4.8%	/	-1.5	2.94µM*	7.5	-15.1%
CN1C(=O)NC(c2cccc([N+](=O)[O-])c2)C2=C1CCCC2=O (stereo not given)	0.9%	-0.3%	-11.1	-19.4%[0.00184 µM]	-1.6	2.4%
Cn1c(CCNC(=O)c2ccco2)nc2cc(NC(=O)c3ccco3)ccc21	-2.0%	6.6%	22.5*	77.1%	48.6*	46.0%
CCOC(=O)C1(Cc2ccc(OC)cc2)CCN(C(=O)c2cc(C)on2)CC1	12.5%	-3.2%	17.5*	-4.9%	17.9	61.9%
CC(=O)NCCc1nc2cc(NC(=O)c3ccccc3Cl)ccc2n1C	11.8%	3.5%	16.7*	103.2%	25.9	116.9%
COC(=O)CC1C(=O)NCCN1C(=O)CSc1nc2ccccc2c(=O)n1CC(C)C (stereo not given)	1.8%	14.6%	-2.3	-14.0%	-10.1	?
CCC(=O)Nc1ccc(Br)c(Cl)c1	-31.4%	-12.7%	1.0	13.1%	13.0	?
O=C(O)c1ccc(-c2ccccc2C(F)(F)F)o1	-1.2%	-0.5%	-2.4	-8.0%	-7.1	-16.8%
COC(=O)c1cccc(C(=O)N2CCCC(CCC(=O)N(C)CCc3ccccn3)C2)c1 (stereo not given)	6.6%	-1.5%	0.9	?	0.7	-19.6%
Cc1nc(C(C)NC(=O)CCc2nnc(-c3ccsc3)o2)cs1 (stereo not given)	0.0%	2.6%	-0.4	-7.6%	22.4	?
CC(C)Oc1ccc(C(=O)NC(=S)N2CCOCC2)cc1	26.1%	64.4%	31.6*	15.9%	45.0*	?
FC(F)(F)Oc1ccc(NC(=S)Nc2ccc(OC(F)(F)F)cc2)cc1	-2.6%	89.0%	5.5	?	16.1	?
Cc1ccc(C=Nc2ccccc2C(N)=O)cc1	-6.3%	1.2%	46.7*	/	71.0*	58.6%
COc1ccc(CCN2C(=NC(=O)CCC(=O)O)SC3CS(=O)(=O)CC32)cc1 (stereo not given)	12.3%	-3.0%	5.6	65.7%	3.2	1.7%
COC(=O)[C@@]1(Cc2ccc(OC)cc2)[C@H]2c3cc(C(=O)N4CCCC4)n(CCO)c3C[C@H]2CN1C(=O)c1ccccc1	10.2%	-1.6%	-0.9	?	-13.3	4.65µM*
